# Data published in PubChem BioAssay (NCI).
# Values joined by “and” are separate entries in the source; they are usually repeats but may differ in a detail not shown here. Identical values can stand only once. About 83,000 compounds went through this panel and 20% of them were active in at least one assay; those are over-represented in the sample as a whole.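 Percent growth is the endpoint: 0 to 100 indicates growth inhibition (40 means 60% inhibition), 0 means no net growth, and negative values indicate cell death.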 A number with no mark means an inactive call. Active and inactive are the calls of the source. Rule for the calls: active = growth percent below 10; inactive = the rest.
# Tested on: MDA-MB-468 breast
# Assay: NCI-60 one-dose screen, 48 h (100 = growth as untreated, 0 = no growth, -100 = all killed)
# Settings: 10 µM unless noted
row,Compound,growth
1,CCc1ccccc1NC(=O)c1sc2nc3c(cc2c1N)CCCC3,43%
2,C[C@@H]1C(=O)N(C[C@H](Cc2ccccc2)N(Cc2ccccc2)Cc2ccccc2)[C@]1(Cc1ccccc1)C(=O)OC(C)(C)C,10.7%
3,COc1ccc(C2CC(c3ccc(OC)c(OC)c3)=NN2C(=O)c2cc(OC)c(OC)c(OC)c2)cc1 (stereo not given),-32.5% (active)
4,Brc1ccccc1/C=N/Nc1nc(N/N=C/c2ccccc2Br)nc(N2CCOCC2)n1,90.3%
5,CC(=O)OC[C@H]1OC(Sc2sc(C(=O)c3ccc(Br)cc3)c(N)c2-c2nc3ccccc3s2)[C@H](OC(C)=O)[C@@H](OC(C)=O)[C@H]1OC(C)=O (stereo not given in full),91.9%
6,COc1ccc(C2C=C(c3ccc(Cl)cc3)N=C3SC=CN32)cc1 (stereo not given),120%
7,O=C(Nc1cccc(-c2nc(-c3ccc(NC(=O)c4cccnc4)cc3Cl)no2)c1)Nc1ccc(NC(=O)C2CC2)c(C(F)(F)F)c1,-72.6% (active)
8,CCN1/C(=C\c2cc[n+](CC)c3ccccc23)C=Cc2ccccc21,-9.93% (active)
9,O=C1OC(N(Cc2ccc(Cl)cc2)c2ccccc2)c2ccccc21 (stereo not given),104%
10,O=[N+]([O-])c1ccc(Nc2nc(NCCN3CCOCC3)ncc2[N+](=O)[O-])cc1,70.8%
11,CSc1nc(-c2ccc(F)cc2)c(C#N)c(N2CCOCC2)n1,87.3%
12,COc1ccc(/C=C2\CCCC3=C2NC(N)=NC3c2ccc(OC)c(OC)c2)cc1OC (stereo not given),-16.3% (active)
13,COc1cc(/C=C2\C(=O)Nc3cc(Cl)ccc32)ccc1OCc1ccc(F)cc1,93%
14,COc1cc(-c2csc(NC(=O)Nc3cc(C(F)(F)F)cc(C(F)(F)F)c3)n2)cc(OC)c1OC,4.77% (active)
15,CCOC(=O)N1CCN(CCCCl)CC1,97.4%
16,CC(=O)/C(N=Nc1ccc2oc(=O)ccc2c1)=C(\C)O,9.38% (active)
17,COc1cccc2c1C(=O)c1c(O)c3c(c(O)c1C2=O)C[C@@](O)(C(=O)CO)C[C@@H]3OC1CC(OC(C)=O)C(OC(C)=O)C(C)O1 (stereo not given in full),-25.8% (active)
18,COc1ccc(C2=CC(c3cc(OC)c(OC)c(OC)c3)n3ncnc3N2)cc1 (stereo not given),32.2%
19,COc1ccc(C(=O)c2cc(C(=O)/C=C/c3c(Cl)cccc3Cl)c3cc(C)ccn23)cc1,96.1%
20,COc1cccc(C2C(C#N)=C(N)Oc3cc(OC)ccc32)c1 (stereo not given),41.4%

row,Compound,growth
1,CC(C)(O)CCl,103%
2,C/C=C/C(=O)OCCCCCCCCCCCC,96.9%
3,N#Cc1c(Nc2ccccc2)nn2c(-c3ccc([N+](=O)[O-])cc3)ccnc12,106%
4,COc1cc([C@@H]2c3cc4c(cc3[C@H](O)[C@H]3COC(=O)[C@@H]23)OCO4)cc(OC)c1OC,-1.25% (active) and -3.58% (active)
5,OC(COc1cccc2ccccc12)CN1CCN(c2ccc(Cl)cc2)CC1 (stereo not given),58.7% and 96.8%
6,O=S(=O)(NCCNc1nccc(-n2cnc3ccccc32)n1)c1ccc(C(F)(F)F)cc1,26.4%
7,Cc1ccc(C(=O)/C(=C\c2ccc([N+](=O)[O-])cc2)S(=O)Cc2ccc(Cl)cc2)cc1 (stereo not given),24.3%
8,COc1cc2c(cc1OC)-c1ccc3cc4c(cc3c1N(CCCN1CCCCC1)C2)OCO4,56.5%
9,CN1CCN(Cc2ccc(NC(=O)c3cncc(C#Cc4cnc5ccc(N6CCOCC6)nn45)c3)cc2C(F)(F)F)CC1,-70.8% (active)
10,CCOC(=O)c1c(Nc2ccccc2)nn2c(-c3ccc(OC)c(OC)c3)ccnc12,37.7%
11,C=C1C(=O)O[C@H]2[C@H]1CC/C(COC(=O)NCCc1c[nH]c3ccccc13)=C\CC[C@@]1(C)O[C@@H]21,-6.71% (active)
12,COc1ccc(-c2nc(N)n(C(=S)Nc3ccccc3)n2)cc1,102%
13,CCN1C(=O)c2ccc3c4c(ccc(c24)C1=O)C(=O)N(CCCNCc1ccccc1OC)C3=O,-71.4% (active)
14,COc1ccc2[nH]c(=O)c(/C=C/C(=O)c3ccc(Nc4nccc(-c5ccc6ccccc6c5)n4)cc3)cc2c1,103%
15,CC(=O)OCC(COC(C)=O)(COC(C)=O)COC(C)=O,102%
16,O=C(NNc1nc2cc(F)ccc2n2c(CN3CCCC3)ccc12)c1cnccn1,-14.4% (active)
17,COc1ccc(-c2nc3sccn3c2-c2nc3c([nH]2)C(=O)c2ccccc2C3=O)cc1,95%
18,CCOC(=O)c1ccc(C(C)(C)C)cc1,107%
19,NCCCOc1cc2ccccc2cc1C(=O)Nc1ccc(Cl)cc1OC(=O)c1cc2ccccc2cc1OCCCN,-86% (active)
20,CC(C)(C)Nc1nc2c(OCCc3ccccc3)cccn2c1-c1cccc(F)c1,-30.8% (active)
